Source: PubChem BioAssay
Most compounds without a hit are left out; they make up all but 6.1% or so of the library.
D3 antag – qHTS of D3 Dopamine Receptor Antagonist: qHTS. D(3) dopamine receptor (Homo sapiens), P35462. D3R cells, DiscoveRx beta-arrestin luminescence, antagonist mode; stronger effect = lower value. max response, negative = inhibition, %. 360,000 tested, 2.5% active. AID 652054, 2013; in the data active = max response below about -50%; inconclusive = no clear call, values can overlap the other calls; also: % is scaled to controls: 0 for no effect and ±100 for the full control effect
Target sequence (P35462 whole entry, looked up): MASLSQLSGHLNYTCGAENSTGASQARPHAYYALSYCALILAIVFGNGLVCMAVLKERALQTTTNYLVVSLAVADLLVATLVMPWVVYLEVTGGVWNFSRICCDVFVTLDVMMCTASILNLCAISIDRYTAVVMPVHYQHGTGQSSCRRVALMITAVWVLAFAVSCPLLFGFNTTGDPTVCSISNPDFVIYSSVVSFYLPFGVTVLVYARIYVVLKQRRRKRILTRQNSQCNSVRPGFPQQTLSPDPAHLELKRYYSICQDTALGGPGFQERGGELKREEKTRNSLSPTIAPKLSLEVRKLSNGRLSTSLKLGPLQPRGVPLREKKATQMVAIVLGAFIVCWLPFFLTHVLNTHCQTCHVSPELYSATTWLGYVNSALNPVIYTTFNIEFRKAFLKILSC
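Cells expressing the human receptor were seeded at 1500 cells/well, incubated overnight at 37 degrees C in 5% CO2, then exposed to library compounds with dopamine controls for 90 minutes at 37 degrees C before luminescent detection.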
DRD3 agonist – qHTS of D3 Dopamine Receptor Agonist: qHTS | D(3) dopamine receptor (Homo sapiens), P35462 | D3R DiscoveRx beta-arrestin cells, luminescence, 90 min | max activation, % | 410,000 tested, 0.58% active | AID 652048, 2013; in the data active = max activation above about 30%; also: 0% is about no effect
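Agonist mode: compounds and dopamine controls were applied to plated cells for 90 min at 37 degrees C after an overnight attachment at 1500 cells/well. Luminescent read-out followed 30 - 60 minutes at room temperature with DiscoveRx detection reagent.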
D1 antag – Antagonist of Human D 1 Dopamine Receptor: qHTS; D(1A) dopamine receptor (Homo sapiens), P21728; HEK293 TREx D1 cells, calcium flux, dopamine EC80; stronger effect = lower value; activity change, negative = inhibition, % at 10 µM; 360,000 tested, 3.2% active; AID 504652, 2011; in the data active = activity change below about -30%; also: % is scaled to controls: 0 for no effect and ±100 for the full control effect
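Using tetracycline-induced force-coupled D1 Hek293 cells and a calcium dye, signals were followed for 180 s after compound, then for 180 s after EC80 dopamine, to detect inhibitors.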
D1 agonist – Allosteric Agonists of the Human D1 Dopamine Receptor: qHTS. D(1A) dopamine receptor (Homo sapiens), P21728. 360,000 tested, 1% active. HEK293 T-REx D1 cells, calcium flux, agonist mode. activation, % at 2 µM. AID 504660, 2011; in the data active = activation above about 30%; also: 0% is about no effect
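Tetracycline-induced HEK293 TREx D1 cells, force-coupled to calcium signalling, were dye-loaded with a no-wash calcium kit. Compound was pin-added after a 10 s baseline. Fluorescence was read kinetically at 1 cycle/s for 180 s, with calcium rises flagged as agonism.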
D1 PAM – Potentiators of Human D1 Dopamine Receptor: qHTS. HEK293 TREx D1 cells, calcium flux, dopamine EC20 potentiation. potentiation, % at 10 µM. 360,000 tested, 0.036% active. AID 504651, 2011. D(1A) dopamine receptor (Homo sapiens), P21728; in the data active = potentiation above about 30%; also: 0% is about no effect
The depositor's hits bear a star; ? = inconclusive; . = no result shown; ! = not confirmed by another sample.

SMILES	D3 antag	DRD3 agonist	D1 antag	D1 agonist	D1 PAM
Cn1cc(-c2ccccc2C(N)=O)c(=O)c2cc(Cl)ccc21	11.8	3.1	-4.5	2.5	-0.5
O=C1/C(=C\c2ccc(O)cc2)SC(=S)N1/N=C/c1ccc(O)cc1	24.2	0.1	-23.3	110.8*	4.3
O=C(Nc1cccc(C(=O)O)c1)/C(=C\c1ccccc1)NC(=O)c1ccco1	50.4	-4.8	.	.	.
C=CCn1c(SCc2ccc(OC)cc2)nnc1-c1cccnc1	-24.7	-0.6	0.8	3.4	1.1
CCOC(=O)C1(C)/C(=N/Nc2ccccc2)C(=O)C(=O)N1c1ccccc1 (centres undefined)	-57.9*	-9.5	-1.8	-0.2	-2.3
COc1ccc(-c2noc(CC(=O)Nc3cc(OC)ccc3OC)n2)cc1	.	-6.8	-6.4	3.2	-2.0
CCOC(=O)C1CCCN(c2c(N3CCC(N4CCCCC4)CC3)c(=O)c2=O)C1 (centres undefined)	-23.2	-8.7	-33.1*	2.5	.
COC(=O)c1ccc2c(=O)n(CCCCCC(=O)N3CCN(c4ccccc4)CC3)c(=O)[nH]c2c1	6.3	28.3	-36.0*	5.9	-6.3
COC(=O)c1cc(COc2ccc3ccc(=O)oc3c2)c(C)o1	-67.7*	-5.4	15.7	-0.6	2.3
O=C(O)CCC(C(=O)O)n1c(O)c(C2=c3ccccc3=NC2=O)sc1=S (centres undefined)	-102.8*	-9.4	-2.1	1.9	1.6
Cc1ccc2c(c1)sc1nc(=O)n(-c3ccc(Cl)c(Cl)c3)c(=O)n12	12.5	2.0	-39.2*!	1.3	1.0
Cc1ccc(NC(=S)N/N=C/c2ccc([N+](=O)[O-])s2)cc1	?	3.2	9.9	31.3*	-4.3
C1=C(c2ccc(-c3ccccc3)cc2)Nc2ncnn2C1c1ccco1 (centres undefined)	27.6	23.7	7.9	61.4*	1.6
O=C(c1cccs1)N1CCN(c2nc3ccccc3s2)CC1	17.1	3.1	-37.1*	6.2	-2.9
O=C(NCc1ccccc1CN1CCCC1)c1cccc(N2CCCC2=O)c1	11.8	-0.2	-36.7*	3.6	.
CC1OC(O[C@H]2CC[C@]3(C)C4C=C[C@]56OC[C@@]7(CC[C@@H](C)[C@H](C)C75)[C@H](O)C[C@@]6(C)[C@]4(C)CC[C@H]3C2(C)C)C(OC2OC(CO)C(O)C(O)C2OC2OCC(O)C(O)C2O)C(O)C1O (some centres undefined)	.	.	41.3	243.9*	14.2
N#CCC1c2ccccc2CCN1C(=O)Nc1cccc(C(F)(F)F)c1 (centres undefined)	-15.1	-32.8	-3.3	6.2	-1.6
Cc1cc(-c2csc(N)n2)c(C)n1CCc1ccccc1	-19.2	31.6*	-2.0	2.9	-2.8
CC1(C(=O)NC2CCN(Cc3ccccc3)CC2)CCN1Cc1ccc2ccccc2c1 (centres undefined)	-97.1*	-10.7	.	.	.
CC(=O)c1c(C)[nH]c(C(=O)NCCC2=CCCCC2)c1C	-56.6*	1.9	-19.0	14.7	-6.2
O=C(NCCc1ccc2c(c1)OCCO2)c1cc(S(=O)(=O)N2CCCC2)ccc1Cl	2.7	5.3	-31.6*	16.5	-6.3
NC(CS)C(=O)O (centres undefined)	.	-2.7	.	.	.
O=P(Cc1ccccc1)(c1ccccc1)c1ccccc1	3.6	13.1	-24.7	0.7	-12.4
O=C(/C=C/c1ccccc1)NC(=S)N1CCSCC1	5.0	2.7	12.2	0.2	-3.0
CC1=C(C(N)=O)C(c2ccc(C)cc2)n2nc(SCc3ccccc3)nc2N1 (centres undefined)	.	1.5	2.4	-0.7	1.1
SMILES	D3 antag	DRD3 agonist	D1 antag	D1 agonist	D1 PAM
CCOc1ccc(S(=O)(=O)NCc2ccc3c(c2)OCO3)cc1NC(C)=O	5.3	-13.5	11.7	3.4	-4.2
CCCCN1C(=O)C(CC(=O)NC2CCCC2)CC(C(=O)N2CCOCC2)=C1C (centres undefined)	1.2	-1.9	.	.	.
Cn1nnnc1SCC1=C(C(=O)O)N2C(=O)[C@@H](NC(=O)[C@H](OC=O)c3ccccc3)[C@H]2SC1	.	3.9	.	.	.
Cc1cccc(OCCNc2cc(N3CCOCC3)ccc2[N+](=O)[O-])c1	22.6	8.2	0.4	3.1	-7.8
COc1ccc(CCN(C)C(=O)COc2ccc(C(=O)c3ccccc3)cc2)cc1OC	-7.4	-0.5	-15.6	5.0	-16.9
Cc1ccc2c(=O)cc(C(=O)Nc3sc4c(c3C(N)=O)CCCC4)oc2c1	.	-8.6	0.9	3.5	-0.8
CCOc1ccccc1NC(=O)CSc1cn(CC(=O)N2CCCCCC2)c2ccccc12	.	-7.7	-0.5	0.3	-1.4
Cc1cc(=O)[nH]c(SCC(=O)Nc2cccc(C(F)(F)F)c2)n1	-21.9	-2.3	-32.3*	2.0	-0.5
COc1ccc(CC(=O)N(C)Cc2cccc(OC)c2OC)cc1S(=O)(=O)N1CCOCC1	1.7	-7.1	-0.7	2.6	0.9
CNC(=S)N1N=C(c2ccc(C)cc2)CC1c1ccc(N(C)C)cc1 (centres undefined)	-11.6	1.7	-9.7	36.5*	0.6
CN(c1ccccc1C(=O)Nc1cccc(Cl)c1Cl)S(C)(=O)=O	-57.2*	-11.1	-2.5	3.4	-2.8
O=C1O[C@@H](c2ccccc2)C[C@@H](O)C(=O)CCCc2ccccc21	0.0	-13.7	.	.	.
N#CCC1c2ccccc2CCN1C(=O)Nc1ccc(C(F)(F)F)cc1 (centres undefined)	-93.9*	-34.3	-11.8	2.6	-3.7
CCc1ccc(S(=O)(=O)c2cn(Cc3ccc(OC)cc3)c3cc(OC)c(OC)cc3c2=O)cc1	.	7.2	-0.9	8.5	0.2
CCOC(=O)c1ccc(N2C(=O)c3n[nH]c(-c4ccco4)c3C2c2ccccc2OC)cc1 (centres undefined)	.	6.5	1.8	2.7	11.8
O=C1c2[nH]nc(-c3ccccc3O)c2C(c2cccc(OCc3ccccc3)c2)N1CCO (centres undefined)	.	9.0	-14.4	5.6	2.2
COc1ccccc1Cc1nc2ccccc2nc1SCC(=O)Nc1c(C)cccc1C	.	-4.8	5.4	-1.2	3.4
